Values without a mark were called inactive. For some assays here: Entries with a potency or affinity are not part of this list. Activity calls are given as the source filed them. Unless noted, no rule for the calls is given here.

This note sets out measurements from PubChem BioAssay.

Assay [1] can be described thus: antimalarial activity against Dd2 strain (AID 2302;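 active = growth inhibition above 50% at the single 2 µM test dose, taken to imply half-maximal potency below 2 µM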;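 also: 0% = DMSO untreated growth and 100% = chloroquine plus artemisinin killed control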). As to conditions: P. falciparum Dd2 in RBCs, LDH growth readout, 72 h; at 2 µM; hits give high values.
Assay [2] can be described thus: HepG2 cytotoxicity, primary screen, cytotoxicity control for P. falciparum antimalarial project, cell-based, ATP luminescence (AID 2303;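 active = inhibition above 50%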;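 also: 0% = DMSO wells and 100% = digitonin-killed cells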). To be noted: HepG2 viability, 24-48 h, at 10 µM, hits give high values.
In assay [3] the target is L-lactate dehydrogenase (Plasmodium falciparum (isolate CDC / Honduras)) (UniProt Q27743). Kind of assay: PfLDH activity inhibition – cell lysate, 3D7 strain, counter-screen for P. falciparum growth inhibition project (AID 2304).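 Also: 0% = vehicle and 100% = reference inhibitor.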 As to conditions: P. falciparum 3D7 crude extract, LDH APAD/NBT absorbance; at 2 µM; hits give high values.
The nature of assay [4]: inhibition of 3D7 malaria parasite growth – strain 3D7 (AID 2306).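 Also: 0% = DMSO wells and 100% = chloroquine plus artemisinin control wells.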 As to conditions: P. falciparum 3D7 erythrocytic growth, LDH absorbance, 72 h; at 2 µM; hits give high values.
Assay [5] deals with Plasmodium falciparum protein kinase 6 (PK6, PF3D7_1337100) (UniProt Q8IDW1). The assay can be described thus: PfPK6 kinase inhibitors, biochemical, TCAMS library (AID 1159586). To be noted: recombinant PfPK6, Kinase-Glo ATP depletion luminescence.
Assay [6] concerns the target Protein kinase 7 (PK7), Plasmodium falciparum 3D7 (PF3D7_0213400) (UniProt Q7YTF7). Kind of assay: inhibition of Plasmodium PK7 catalytic activity – biochemical, TCAMS antimalarial set, Kinase-Glo luminescence (AID 1159587). As to conditions: recombinant PfPK7, Kinase-Glo ATP depletion luminescence.
Assay [7] has as its target Calcium-dependent protein kinase 4 (Plasmodium falciparum (isolate 3D7)) (UniProt Q8IBS5). The assay can be described thus: PfCDPK4 kinase inhibitors, biochemical, TCAMS library (AID 1159588; cut-off not given, nearly all actives have IC50 up to about 0.91 µM). To be noted: recombinant PfCDPK4, Kinase-Glo ATP depletion luminescence.

Chain of Protein kinase 7 (PK7), Plasmodium falciparum 3D7 (PF3D7_0213400) (Q7YTF7 1-343): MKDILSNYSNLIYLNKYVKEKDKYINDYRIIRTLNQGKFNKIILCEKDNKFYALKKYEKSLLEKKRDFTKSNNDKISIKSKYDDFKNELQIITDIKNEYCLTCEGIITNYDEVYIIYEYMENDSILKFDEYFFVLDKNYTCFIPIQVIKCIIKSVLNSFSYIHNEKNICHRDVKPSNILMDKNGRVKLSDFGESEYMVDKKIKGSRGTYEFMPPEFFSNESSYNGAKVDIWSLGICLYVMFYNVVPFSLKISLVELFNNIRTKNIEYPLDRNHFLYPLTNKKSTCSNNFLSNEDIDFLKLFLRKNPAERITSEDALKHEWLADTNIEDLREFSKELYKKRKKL
Chain of Plasmodium falciparum protein kinase 6 (PK6, PF3D7_1337100) (Q8IDW1 1-305): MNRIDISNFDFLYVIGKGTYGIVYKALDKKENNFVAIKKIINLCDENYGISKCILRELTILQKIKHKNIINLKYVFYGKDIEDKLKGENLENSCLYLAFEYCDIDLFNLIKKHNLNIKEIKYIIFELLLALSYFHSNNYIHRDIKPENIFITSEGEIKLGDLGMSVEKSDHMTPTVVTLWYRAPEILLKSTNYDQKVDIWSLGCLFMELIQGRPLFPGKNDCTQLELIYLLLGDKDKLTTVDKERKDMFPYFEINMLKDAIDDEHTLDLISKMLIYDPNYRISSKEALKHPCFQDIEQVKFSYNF
Chain of Calcium-dependent protein kinase 4 (Plasmodium falciparum (isolate 3D7)) (Q8IBS5 whole entry, looked up): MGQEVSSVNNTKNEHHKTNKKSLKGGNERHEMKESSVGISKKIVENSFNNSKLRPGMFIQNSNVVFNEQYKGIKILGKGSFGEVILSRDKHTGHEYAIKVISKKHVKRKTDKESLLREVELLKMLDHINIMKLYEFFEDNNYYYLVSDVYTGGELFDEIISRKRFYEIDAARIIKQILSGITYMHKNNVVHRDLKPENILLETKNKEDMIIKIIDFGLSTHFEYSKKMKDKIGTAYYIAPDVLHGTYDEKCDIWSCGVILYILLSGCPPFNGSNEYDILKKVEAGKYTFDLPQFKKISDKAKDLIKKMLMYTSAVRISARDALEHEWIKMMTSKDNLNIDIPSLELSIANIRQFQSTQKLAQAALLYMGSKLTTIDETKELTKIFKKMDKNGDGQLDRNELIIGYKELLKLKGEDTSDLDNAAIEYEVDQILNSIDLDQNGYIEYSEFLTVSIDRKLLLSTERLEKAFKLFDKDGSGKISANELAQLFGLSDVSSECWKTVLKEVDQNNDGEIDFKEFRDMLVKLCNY
Chain of L-lactate dehydrogenase (Plasmodium falciparum (isolate CDC / Honduras)) (Q27743 whole entry, looked up): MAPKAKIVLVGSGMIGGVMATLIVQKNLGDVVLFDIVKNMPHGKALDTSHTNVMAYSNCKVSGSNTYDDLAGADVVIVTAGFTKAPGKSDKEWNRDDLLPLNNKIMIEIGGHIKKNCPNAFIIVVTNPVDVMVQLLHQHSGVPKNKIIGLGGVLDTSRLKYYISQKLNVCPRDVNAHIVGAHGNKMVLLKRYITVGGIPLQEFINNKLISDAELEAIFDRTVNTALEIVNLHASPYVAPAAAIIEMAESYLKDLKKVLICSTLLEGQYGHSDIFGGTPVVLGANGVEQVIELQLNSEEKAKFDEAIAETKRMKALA

Consider `COCCNCc1cccc(-c2ccc3c(Nc4cc(O)c(Cl)cc4F)ccnc3c2)c1`, for which the growth inhibition was 79% (active) in assay [1] and 101% (active) in assay [4]. Also, the inhibition is -3% in assay [2] and 7% in assay [3]. In addition, the outcome in assay [5], in assay [6] and in assay [7] was inactive.

As for `O=C(NCCN1CCCCC1)c1cccc(Nc2nccc(Nc3ccc(Oc4ccccc4)cc3)n2)c1`, the growth inhibition in assay [1] was 86% (active); in assay [4] it was 99% (active). Further, the inhibition in assay [2] is 50% (active); in assay [3], -2%. The result in assay [5], in assay [6] and in assay [7] was inactive.

For `CN1CCN(CCCNCc2cccc(Nc3nccc(Nc4ccc(Oc5ccccc5)cc4)n3)c2)CC1`, the values for the growth inhibition in assay [1] and in assay [4] were 80% (active) and 100% (active), respectively. Also, the inhibition in assay [2] is 97% (active); in assay [3], -2%. Moreover, the result in assay [5], in assay [6] and in assay [7] was inactive.

Regarding `CN1CCN(CCCNCc2ccc(Nc3nccc(Nc4ccc(Oc5ccccc5)cc4)n3)cc2)CC1`, the growth inhibition in assay [1] was 9%; in assay [4], 100% (active). Moreover, the inhibition was 17% in assay [2] and 0% in assay [3]. The outcome in assay [5], in assay [6] and in assay [7] was inactive.

Take `COc1cc(-c2nc(C(C)(C)CN)[nH]c2-c2ccncc2)ccc1Br`: the growth inhibition in assay [1] was 95% (active); in assay [4] it was 97% (active). In addition, the inhibition in assay [2] was 17%; in assay [3], 1%. The result in assay [5], in assay [6] and in assay [7] was inactive.

On to `COc1cccc(CNCC(C)(C)c2nc(-c3ccc(Cl)c(O)c3)c(-c3ccncc3)[nH]2)c1`, for which the values for the growth inhibition in assay [1] and in assay [4] were 98% (active) and 101% (active), respectively. Besides, the inhibition in assay [2] is 74% (active); in assay [3] it was -9%. Also, the result in assay [5], in assay [6] and in assay [7] was inactive.

Regarding `N#Cc1ccc(-c2cnc3ccc(NCCc4cccnc4)nn23)cc1`, the growth inhibition in assay [1] was 81% (active); in assay [4], 99% (active). In addition, the inhibition was 27% in assay [2] and 6% in assay [3]. The result in assay [5], in assay [6] and in assay [7] was inactive.

On to `COc1cccc(Nc2nccc(-c3c(-c4cccc(NC(=O)c5c(F)cccc5F)c4)nn4ccccc34)n2)c1`, for which the growth inhibition in assay [1] and in assay [4] was 98% (active) each time. The inhibition was 35% in assay [2] and -2% in assay [3]. Also, the result in assay [5], in assay [6] and in assay [7] was inactive.

Consider `COc1ccc2nc(-c3cc(-c4ccc(NC(C)=O)cc4)cnc3N)[nH]c2c1`, for which the growth inhibition is 73% (active) in assay [1] and 93% (active) in assay [4]. In addition, the inhibition in assay [2] was 55% (active); in assay [3] it was -1%. Further, the outcome in assay [5], in assay [6] and in assay [7] was inactive.

As to `NCCCOc1cnc(-c2ccccc2)c2nc(-c3nonc3N)n(CCc3ccccc3)c12`, the growth inhibition in assay [1] was 86% (active); in assay [4] it was 93% (active). The inhibition was 56% (active) in assay [2] and -4% in assay [3]. The result in assay [5], in assay [6] and in assay [7] was inactive.

On to `CC(C)(CNCc1ccc(OC(F)(F)F)cc1)c1nc(-c2ccc(Cl)c(O)c2)c(-c2ccncc2)[nH]1`, for which the growth inhibition in assay [1] is 99% (active); in assay [4], 102% (active). In addition, the figures for the inhibition in assay [2] and in assay [3] were 38% and -2%, respectively. Also, the outcome in assay [5], in assay [6] and in assay [7] was inactive.

As to `Fc1cc(Cl)ccc1Nc1ccnc2cc(-c3ccc(CNCCN4CCOCC4)o3)ccc12`, the figures for the growth inhibition in assay [1] and in assay [4] were 100% (active) and 101% (active), respectively. Also, the inhibition is 13% in assay [2] and -2% in assay [3]. In addition, the outcome in assay [5], in assay [6] and in assay [7] was inactive.

As for `c1ccc(Oc2ccc(Nc3ccnc(Nc4ccc5cn[nH]c5c4)n3)cc2)cc1`, the growth inhibition was 33% in assay [1] and 94% (active) in assay [4]. Moreover, the values for the inhibition in assay [2] and in assay [3] were 6% and -7%, respectively. The outcome in assay [5], in assay [6] and in assay [7] was inactive.

Take `COCCNCc1cccc(-c2ccc3c(Nc4ccc(Oc5cccnc5)cc4)ccnc3c2)c1`: the growth inhibition is 99% (active) in assay [1] and 100% (active) in assay [4]. The inhibition in assay [2] is 58% (active); in assay [3] it was -5%. Moreover, the outcome in assay [5], in assay [6] and in assay [7] was inactive.

Take `Cc1nc(-c2cccc(Nc3ccnc4cc(-c5nccs5)ccc34)c2)no1`: the growth inhibition in assay [1] is 90% (active); in assay [4], 99% (active). The inhibition in assay [2] was 37%; in assay [3] it was -2%. In addition, the result in assay [5], in assay [6] and in assay [7] was inactive.

Regarding `Clc1ccc(-c2cnc3ccc(NCCc4cccnc4)nn23)cc1`, the growth inhibition in assay [1] is 32%; in assay [4], 97% (active). For the same molecule, the inhibition in assay [2] was 34%; in assay [3], -4%. Moreover, the outcome in assay [5], in assay [6] and in assay [7] was inactive.

In the case of `CC(C)(CNC(=O)C1CCN(CCOCc2ccccc2)CC1)c1nc(-c2ccc(Cl)c(O)c2)c(-c2ccncc2)[nH]1`, the results for the growth inhibition in assay [1] and in assay [4] were 18% and 101% (active), respectively. Further, the inhibition in assay [2] is 11%; in assay [3] it was -14%. Moreover, the result in assay [5], in assay [6] and in assay [7] was inactive.
